Some test systems named below: 786-0 renal; MALME-3M melanoma; UACC-257 melanoma; SK-MEL-2 melanoma; EKVX NSCLC; SN12C renal; TK-10 renal; ACHN renal; CAKI-1 renal; A498 renal; RPMI-8226 leukemia; OVCAR-8 ovarian; OVCAR-4 ovarian; SK-OV-3 ovarian; IGROV1 ovarian; OVCAR-3 ovarian; BT-549 breast; MDA-MB-435 melanoma; HCT-116 colon; HCC-2998 colon.
What all share (test): NCI-60 one-dose screen, 48 h (100 = growth as untreated, 0 = no growth, -100 = all killed)
Holding throughout (conditions): 10 µM

The panel holds about 83,000 compounds, 20% with a hit somewhere; the sample as a whole holds those more often.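 Percent growth is the endpoint: 0 to 100 indicates growth inhibition (40 means 60% inhibition), 0 means no net growth, and negative values indicate cell death.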 Unmarked numbers belong to inactive results. Active and inactive are the calls of the source. How the source made its calls: active means growth percent below 10; inactive means the rest.

Take `C[C@H]1[C@@H](Oc2ccc(-c3cn(-c4ccnc5cc(Cl)ccc45)nn3)cc2)O[C@@H]2OC3(C)CC[C@H]4[C@H](C)CC[C@@H]1[C@@]24OO3`: the growth in the test with 786-0 renal was 35.1%; with MALME-3M melanoma it was 13.7%; in the test on UACC-257 melanoma, 41.1%; in the test with SK-MEL-2 melanoma it was 7.17% (active); with EKVX NSCLC, 29.7%; in the test with SN12C renal, 24.3%. Moreover, the growth was 35.4% in the test on TK-10 renal; 14.3% in the test with ACHN renal; 25.6% in the test on CAKI-1 renal; 95% with A498 renal; 23% with RPMI-8226 leukemia; 16% in the test on OVCAR-8 ovarian. In addition, the growth in the test on OVCAR-4 ovarian is 40.9%; with SK-OV-3 ovarian, 52.3%; with IGROV1 ovarian, 34.3%; with OVCAR-3 ovarian, 32.7%; with BT-549 breast, 24.9%; with MDA-MB-435 melanoma it was 35.6%. Besides, the growth was 15.8% with HCT-116 colon and 48.8% in the test on HCC-2998 colon.
Turning to `O=C(/C=C/c1cccc(Br)c1)c1nc2ccccc2n1Cc1ccc(Br)cc1`, the growth in the test on 786-0 renal was -79% (active); in the test on MALME-3M melanoma, -36.5% (active); in the test on UACC-257 melanoma, 6.73% (active); with SK-MEL-2 melanoma, -42.3% (active); in the test on EKVX NSCLC, -54.8% (active); with SN12C renal, -10.1% (active). Moreover, the growth in the test with TK-10 renal was 10.4%; in the test with ACHN renal it was -30.5% (active); in the test on CAKI-1 renal, 16.6%; with A498 renal, 81.5%; with RPMI-8226 leukemia, -34.8% (active); in the test with OVCAR-8 ovarian, -8.23% (active). The growth with OVCAR-4 ovarian was 35.3%; with SK-OV-3 ovarian, 65.4%; in the test on IGROV1 ovarian, -8.02% (active); with OVCAR-3 ovarian it was -51.5% (active); in the test with BT-549 breast, -44.7% (active); in the test on MDA-MB-435 melanoma, -31.2% (active). The growth with HCT-116 colon is -96% (active); with HCC-2998 colon, -94.7% (active).
For the compound `COc1cc2cc(C(=O)N3C[C@@H](CCl)c4c3cc(OC(=O)N3CCN(C)[C@@H]5CSSC[C@H]53)c3ccccc43)[nH]c2c(OC)c1OC`, the growth is -57.9% (active) with 786-0 renal; -92% (active) with MALME-3M melanoma; -46.3% (active) in the test with UACC-257 melanoma; -91.8% (active) with SK-MEL-2 melanoma; -86.3% (active) with EKVX NSCLC; -62.1% (active) in the test with SN12C renal. For the same compound, the growth in the test on TK-10 renal is -28.4% (active); in the test with ACHN renal it was -31.2% (active); with CAKI-1 renal, -9.91% (active); in the test on A498 renal, -37% (active); in the test with RPMI-8226 leukemia it was -33.9% (active); with OVCAR-8 ovarian, -30.2% (active). The growth is -54.7% (active) in the test with OVCAR-4 ovarian; -26.3% (active) in the test with SK-OV-3 ovarian; -61% (active) in the test with IGROV1 ovarian; -9.08% (active) with OVCAR-3 ovarian; -96.4% (active) with BT-549 breast; -65.9% (active) in the test on MDA-MB-435 melanoma. Also, the results for the growth with HCT-116 colon and in the test on HCC-2998 colon were -23.6% (active) and -79.9% (active), respectively.
In the case of `O=C(/C=C/c1ccc(Cl)cc1)c1nc2ccccc2n1Cc1ccc(F)cc1`, the growth was 5.13% (active) in the test with 786-0 renal; 49.9% in the test on MALME-3M melanoma; 51.4% with UACC-257 melanoma; 68.3% in the test with SK-MEL-2 melanoma; 20.4% in the test on EKVX NSCLC; 19.7% in the test with SN12C renal. For the same compound, the growth was 58.1% with TK-10 renal; 23.5% in the test on ACHN renal; 41.8% with CAKI-1 renal; 125% with A498 renal; -20.2% (active) in the test with RPMI-8226 leukemia; 17.1% with OVCAR-8 ovarian. In addition, the growth with OVCAR-4 ovarian was 58.8%; with SK-OV-3 ovarian, 78.1%; in the test on IGROV1 ovarian, 29%; in the test on OVCAR-3 ovarian it was 22.7%; in the test on BT-549 breast, 2.95% (active); in the test with MDA-MB-435 melanoma it was 12.1%. Also, the growth is 3.49% (active) with HCT-116 colon and 32.5% in the test with HCC-2998 colon.
Regarding `CC[C@]12C=CCN3CC[C@@]4(c5ccc(OC)cc5N(C)[C@H]4[C@@](O)(C(=O)OC)[C@@H]1OC(=O)CCC[P+](c1ccc(F)cc1)(c1ccc(F)cc1)c1ccc(F)cc1)[C@@H]32`, the growth in the test on 786-0 renal was 80.9%; with MALME-3M melanoma, -32.6% (active); with UACC-257 melanoma, -34.3% (active); in the test on SK-MEL-2 melanoma, -46.9% (active); in the test on EKVX NSCLC, 58.1%; in the test on SN12C renal it was 16.6%. Further, the growth in the test with TK-10 renal was 63.9%; in the test on ACHN renal, 101%; in the test on CAKI-1 renal, 73.1%; in the test on A498 renal, 101%; in the test on RPMI-8226 leukemia it was 24.4%; with OVCAR-8 ovarian, 28%. In addition, the growth in the test with OVCAR-4 ovarian was 48.6%; in the test with SK-OV-3 ovarian, 54.7%; in the test on IGROV1 ovarian it was -15% (active); with OVCAR-3 ovarian, 21.1%; in the test on BT-549 breast, -9.4% (active); with MDA-MB-435 melanoma it was 6.69% (active). For the same compound, the growth with HCT-116 colon is 32.2%; in the test on HCC-2998 colon it was 22.4%.
With `O=C([Se]C1C=CCCC1)c1ccc(C(=O)[Se]C2C=CCCC2)s1` (stereo not given), the growth in the test on 786-0 renal is -92.7% (active); in the test with MALME-3M melanoma, -85.7% (active); in the test with UACC-257 melanoma it was -74.7% (active); in the test with SK-MEL-2 melanoma, -37.7% (active); with EKVX NSCLC it was -89.9% (active); with SN12C renal it was -81.8% (active). Besides, the growth in the test on TK-10 renal is -80.9% (active); in the test on ACHN renal, -67% (active); with CAKI-1 renal it was -61.6% (active); in the test on A498 renal, 20.6%; in the test on RPMI-8226 leukemia it was -43.1% (active); with OVCAR-8 ovarian, -97.6% (active). Also, the growth is -95.3% (active) in the test on OVCAR-4 ovarian; -97.5% (active) in the test on SK-OV-3 ovarian; -90.4% (active) in the test with IGROV1 ovarian; -92.4% (active) in the test on OVCAR-3 ovarian; -65.7% (active) in the test on BT-549 breast; -61.2% (active) with MDA-MB-435 melanoma. For the same compound, the growth with HCT-116 colon was -43.1% (active); with HCC-2998 colon, -67.8% (active).
For `CC(C)N=C([Se])NC(=O)c1cccs1`, the growth is 2.02% (active) in the test on 786-0 renal; 102% in the test with MALME-3M melanoma; 39.3% with UACC-257 melanoma; -57.7% (active) in the test with SK-MEL-2 melanoma; 14.7% with EKVX NSCLC; -21.4% (active) in the test on SN12C renal. In addition, the growth in the test on TK-10 renal is 56%; with ACHN renal, 47.2%; in the test on CAKI-1 renal, 31.1%; in the test on A498 renal, 36.6%; with RPMI-8226 leukemia it was -4.48% (active); in the test on OVCAR-8 ovarian it was -36.8% (active). Moreover, the growth with OVCAR-4 ovarian is 83%; in the test on SK-OV-3 ovarian, -17.3% (active); in the test with IGROV1 ovarian, 1.76% (active); in the test with OVCAR-3 ovarian, 66.3%; in the test with BT-549 breast, 43.7%; in the test with MDA-MB-435 melanoma, 37.4%. In addition, the growth was 13.3% in the test with HCT-116 colon and 27.6% in the test with HCC-2998 colon.
For the compound `CC1=C(C=O)C2=C(C)C3(CC3)[C@@](C)(O)C(=O)C2=C1`, the growth in the test on 786-0 renal was -38.7% (active); in the test with MALME-3M melanoma, 1.71% (active); with UACC-257 melanoma, 73.8%; with SK-MEL-2 melanoma, 8.32% (active); with EKVX NSCLC, 68%; in the test on SN12C renal, 44.2%. The growth with TK-10 renal is 53.6%; with ACHN renal, -61.1% (active); in the test with CAKI-1 renal, 31.7%; in the test with A498 renal, -30.3% (active); in the test with RPMI-8226 leukemia, 17.1%; with OVCAR-8 ovarian, -25.3% (active). The growth is 44.5% with OVCAR-4 ovarian; -3.31% (active) in the test on SK-OV-3 ovarian; 53.6% in the test with IGROV1 ovarian; -9.94% (active) with OVCAR-3 ovarian; -14.5% (active) in the test with BT-549 breast; -35.2% (active) in the test on MDA-MB-435 melanoma. For the same compound, the growth is -34.7% (active) with HCT-116 colon and 17.2% with HCC-2998 colon.

The values are drawn from PubChem BioAssay (NCI).
